8 compounds from PubChem BioAssay (NCI) can be followed below.

Some test systems named below: NCI-H23 lung; NCI-H226 lung; NCI-H322M lung; HOP-62 NSCLC; NCI-H460 lung; HOP-92 NSCLC; NCI-H522 lung; A549/ATCC NSCLC; 786-0 renal; COLO 205 colon; DU-145 prostate; K-562 leukemia; MALME-3M melanoma; MDA-MB-231 breast; RXF 393 renal; SF-268 CNS; SF-295 CNS; SF-539 CNS; UACC-257 melanoma; M14 melanoma.
Common to all, as to experiment: NCI-60 one-dose screen, 48 h (100 = growth as untreated, 0 = no growth, -100 = all killed)
Common to all, as to settings: 10 µM unless noted

Compounds without any hit were thinned out: in the full panel of roughly 83,000, 20% have a hit.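 Single-concentration screen, 48 h exposure, 96-well plates. Endpoint: percent growth. Below 10 = active.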 A number with no mark means an inactive call. Active and inactive are the calls of the source.

`Nc1c(C(=O)Nc2ccccn2)sc2nc3c(cc12)CCCCCC3`: the growth is 41% with NCI-H23 lung; 42.1% with NCI-H226 lung; 33% in the test on NCI-H322M lung; 17.8% with HOP-62 NSCLC; 6.37% (active) with NCI-H460 lung; 30.8% with HOP-92 NSCLC. Moreover, the growth was 6.47% (active) in the test on NCI-H522 lung; 14.1% in the test with A549/ATCC NSCLC; 10.7% in the test with 786-0 renal; 8.74% (active) in the test with COLO 205 colon; 11.4% in the test with DU-145 prostate; 7.85% (active) in the test on K-562 leukemia. In addition, the growth in the test with MALME-3M melanoma was 20.7%; in the test on MDA-MB-231 breast it was 49.4%; with RXF 393 renal, -8.82% (active); with SF-268 CNS, 35.6%; in the test with SF-295 CNS, 0.944% (active); with SF-539 CNS it was 6.92% (active). In addition, the values for the growth with UACC-257 melanoma and in the test on M14 melanoma were 49.5% and 7.38% (active), respectively.
On to `OCCNc1nc(NCCO)nc(Nc2ccc(C3=NN(c4ccc(Cl)cc4)C(c4ccc(Cl)cc4)C3)cc2)n1` (stereo not given), for which the growth with NCI-H23 lung is 70.4%; in the test with NCI-H226 lung it was 104%; in the test on NCI-H322M lung, 50.7%; in the test on HOP-62 NSCLC it was 47.2%; in the test on NCI-H460 lung it was 36.2%; with HOP-92 NSCLC, 81.9%. Also, the growth is 63.9% in the test with NCI-H522 lung; 50.9% with A549/ATCC NSCLC; 16.7% in the test with 786-0 renal; 65.5% in the test with COLO 205 colon; 51.9% in the test on DU-145 prostate; 13.3% with K-562 leukemia. The growth was 70.1% in the test with MALME-3M melanoma; 63.7% in the test with MDA-MB-231 breast; -26.1% (active) in the test with RXF 393 renal; 53% in the test on SF-268 CNS; 12.2% in the test on SF-295 CNS; 36.6% in the test with SF-539 CNS. In addition, the growth in the test with UACC-257 melanoma was 72.9%; in the test with M14 melanoma, 63.9%.
Regarding `COc1ccccc1C(=O)/C=C/c1cc2cccc(OC)c2[nH]c1=O`, the growth with NCI-H23 lung is -16.4% (active); with NCI-H226 lung it was -22.1% (active); in the test on NCI-H322M lung it was 8.09% (active); with HOP-62 NSCLC, -8.85% (active); in the test on NCI-H460 lung it was -27.5% (active); in the test with HOP-92 NSCLC it was 10.6%. In addition, the growth was -72.7% (active) with NCI-H522 lung; 21.4% in the test with A549/ATCC NSCLC; 9.27% (active) with 786-0 renal; -49.7% (active) in the test on COLO 205 colon; 16.5% with DU-145 prostate; 5.33% (active) with K-562 leukemia. For the same compound, the growth in the test on MALME-3M melanoma is -0.686% (active); with MDA-MB-231 breast, -0.926% (active); in the test on RXF 393 renal it was -43.5% (active); in the test with SF-268 CNS it was 2.36% (active); in the test on SF-295 CNS it was 14.1%; with SF-539 CNS it was -10% (active). Besides, the growth with UACC-257 melanoma was 33.6%; in the test on M14 melanoma it was 9.63% (active).
As for `COCCOCCOCc1n(Cc2ccc3ccccc3n2)c2ccccc2[n+]1Cc1ccc2ccccc2n1`, the growth in the test on NCI-H23 lung is 12.7%; in the test on NCI-H226 lung, 37.9%; in the test on NCI-H322M lung, 47.4%; with HOP-62 NSCLC it was 20.8%; in the test with NCI-H460 lung, 16.5%; in the test with HOP-92 NSCLC, -22.1% (active). The growth with NCI-H522 lung is -1.7% (active); with A549/ATCC NSCLC, 39.4%; in the test on 786-0 renal, 77.8%; in the test with COLO 205 colon, -31.4% (active); in the test with DU-145 prostate it was 35.4%; with K-562 leukemia, 19.1%. For the same compound, the growth in the test with MALME-3M melanoma was 5.23% (active); in the test with MDA-MB-231 breast, 17.9%; in the test with RXF 393 renal it was 66.9%; in the test with SF-268 CNS, 22.7%; in the test with SF-295 CNS, 52.3%; in the test with SF-539 CNS, 26.7%. Moreover, the growth is -5.39% (active) with UACC-257 melanoma and 26% with M14 melanoma.
As for `COC(=O)c1oc2c(C(=O)/C=C/c3ccc(OC)cc3)c(OCCCN3CCCCC3)ccc2c1C`, the growth with NCI-H23 lung is 22.1%; in the test on NCI-H226 lung, 89.4%; in the test on NCI-H322M lung, 17.8%; with HOP-62 NSCLC it was 1.98% (active); with NCI-H460 lung, 4.2% (active); in the test on HOP-92 NSCLC, -38.8% (active). Further, the growth is 1.11% (active) in the test on NCI-H522 lung; -3.52% (active) in the test on A549/ATCC NSCLC; 1.16% (active) with 786-0 renal; 29.2% with COLO 205 colon; 15.4% with DU-145 prostate; -16.2% (active) in the test on K-562 leukemia. The growth was -64.4% (active) with MALME-3M melanoma; 32.4% in the test with MDA-MB-231 breast; -75.2% (active) in the test with RXF 393 renal; -2.59% (active) in the test with SF-268 CNS; 11.6% with SF-295 CNS; -55.8% (active) in the test with SF-539 CNS. Further, the growth was 40.1% in the test on UACC-257 melanoma and -40.3% (active) in the test with M14 melanoma.
With `CCC[S@](=O)c1ccc2nc(NC(=O)OC)[nH]c2c1`, the growth with NCI-H23 lung is 98.2%; with NCI-H226 lung, 89.9%; with NCI-H322M lung it was 98.6%; in the test with HOP-62 NSCLC, 84.6%; in the test on NCI-H460 lung it was 99.8%; in the test with HOP-92 NSCLC, 96.5%. Moreover, the growth in the test with NCI-H522 lung is 70.7%; with A549/ATCC NSCLC, 75.6%; with 786-0 renal it was 94.2%; in the test on COLO 205 colon, 100%; in the test on DU-145 prostate, 106%; with K-562 leukemia, 92.3%. Moreover, the growth was 104% with MALME-3M melanoma; 96.4% with MDA-MB-231 breast; 115% in the test with RXF 393 renal; 102% with SF-268 CNS; 99.9% with SF-295 CNS; 96.6% in the test with SF-539 CNS. Also, the growth with UACC-257 melanoma was 69.3%; in the test on M14 melanoma, 98.9%.
On to `Clc1ccc2c(NCCCNC3CCCCC3)ccnc2c1`, for which the growth in the test on NCI-H23 lung was 112%; with NCI-H226 lung, 108%; in the test on NCI-H322M lung it was 101%; in the test on HOP-62 NSCLC, 91.1%; in the test with NCI-H460 lung, 104%; in the test on HOP-92 NSCLC it was 80.4%. Further, the growth with NCI-H522 lung is 107%; in the test on A549/ATCC NSCLC it was 120%; with 786-0 renal it was 68.5%; with COLO 205 colon, 93.5%; in the test with DU-145 prostate, 101%; in the test on K-562 leukemia, 70.3%. Moreover, the growth in the test with MALME-3M melanoma was 116%; in the test on MDA-MB-231 breast, 94.1%; in the test with RXF 393 renal, 82.6%; with SF-268 CNS, 103%; in the test on SF-295 CNS, 55.1%; in the test on SF-539 CNS, 101%. Moreover, the values for the growth in the test with UACC-257 melanoma and in the test on M14 melanoma were 107% and 89.8%, respectively.
Regarding `CCOC(=O)/C=C1\SC(=Nc2ccc(C#N)cc2)N(CCN2C(=O)/C(=C/C(=O)OCC)SC2=Nc2ccc(C#N)cc2)C1=O`, the growth with NCI-H23 lung was 52%; with NCI-H226 lung, 92.9%; in the test on NCI-H322M lung, 86.6%; in the test with HOP-62 NSCLC, 51.3%; in the test on NCI-H460 lung it was 31.6%; in the test on HOP-92 NSCLC it was 80.4%. The growth was 36.4% with NCI-H522 lung; 77.5% in the test with A549/ATCC NSCLC; 48.5% in the test with 786-0 renal; 18.6% in the test on COLO 205 colon; 41.7% in the test on DU-145 prostate; 7.43% (active) in the test on K-562 leukemia. In addition, the growth with MALME-3M melanoma is 98.6%; in the test on MDA-MB-231 breast it was 16.3%; with RXF 393 renal, 49.7%; in the test on SF-268 CNS, 29.7%; in the test with SF-295 CNS, 76.8%; in the test with SF-539 CNS, 41.6%. For the same compound, the growth with UACC-257 melanoma is 77.3%; in the test with M14 melanoma, 52.3%.
